# Measurements taken from PubChem BioAssay (NCATS).
# Values joined by “and” are separate entries in the source; they are usually repeats but may differ in a detail not shown here. Identical values can stand only once. Inconclusive results are not listed. Where a call stands in place of a potency, no number is given. Unmarked numbers belong to inactive results. Active and inactive are the calls of the source. The call rests on the fitted dose curve; in most records, active means well fitted inhibition curve with a large enough effect; inconclusive means small, poorly fitted or top-dose-only effect; inactive means flat fitted curve, though single readings scatter.
# Legend:
# CRL-7250 = normal cell line; experiment: Cytotoxic Profiling of Annotated Libraries Using Quantitative High-Throughput Screening (AID 1296008); details: Five cell lines viability, CellTiter-Glo ATP luminescence, 48-72 h; max response: hits give low values; further: potency means the concentration at half of the fitted maximal effect
# Procedure, shortened: (§1)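 Cells exposed to compounds for 48 or 72 hr at 37 degrees Celsius. Viability read as ATP-coupled luminescence with CellTiter-Glo after 10 min at room temperature.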
# HaCat [1] = experiment: as above; details: Five cell lines viability, CellTiter-Glo ATP luminescence, 48-72 h; max response: hits give low values
# Procedure, shortened: as §1
# KB-3-1 = experiment: as above; details: Five cell lines viability, CellTiter-Glo ATP luminescence, 48-72 h; max response: hits give low values
# Procedure, shortened: as §1
# NIH3T3 = experiment: as above; details: Five cell lines viability, CellTiter-Glo ATP luminescence, 48-72 h; max response: hits give low values
# Procedure, shortened: as §1
# HACAT [2] = experiment: qHTS assay to identify novel small-molecules to repurpose for Merkel cell carcinoma treatment (AID 1296009); details: MCC and control cell lines, CellTiter-Glo viability, 72 h; at 44.8 µM (top of the series) unless noted
# Procedure, shortened: (§2)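 Cells were treated for 72 hr at 37 degree celsius with compounds in 8- or 11-point dose response. Viability was read by CellTiter-Glo luminescence, normalized to no-cell (cytotoxicity) and DMSO controls.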
# HEK293T = experiment: as above; details: MCC and control cell lines, CellTiter-Glo viability, 72 h; at 44.8 µM (top of the series) unless noted
# Procedure, shortened: as §2
# JCK = experiment: qHTS profiling for inhibitors of Plasmodium falciparum proliferation (AID 504749); further: potency means the concentration at half of the fitted maximal effect; details: P. falciparum in erythrocytes, SYBR Green DNA, 72 h; series mostly up to 28.7 µM
# Procedure, shortened: (§3)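 P. falciparum-infected erythrocytes (0.3% parasitemia, 2.5% hematocrit) incubated with compound 72 h at 37 C, 5% CO2. Parasite DNA detected by SYBR Green after lysis, overnight at room temperature; normalised to 0.29 uM artemisinin and DMSO.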
# N140 = experiment: as above; details: P. falciparum in erythrocytes, SYBR Green DNA, 72 h; series mostly up to 28.7 µM
# Procedure, shortened: as §3
# P93_24 = experiment: as above; details: P. falciparum in erythrocytes, SYBR Green DNA, 72 h; series mostly up to 28.7 µM
# Procedure, shortened: as §3
# P94_40 = experiment: as above; details: P. falciparum in erythrocytes, SYBR Green DNA, 72 h; series mostly up to 28.7 µM
# Procedure, shortened: as §3
# PAD = experiment: as above; details: P. falciparum in erythrocytes, SYBR Green DNA, 72 h; series mostly up to 28.7 µM
# Procedure, shortened: as §3
# PC15 = experiment: as above; details: P. falciparum in erythrocytes, SYBR Green DNA, 72 h; series mostly up to 28.7 µM
# Procedure, shortened: as §3
# PC26 = experiment: as above; details: P. falciparum in erythrocytes, SYBR Green DNA, 72 h; series mostly up to 28.7 µM
# Procedure, shortened: as §3
# PC49 = experiment: as above; details: P. falciparum in erythrocytes, SYBR Green DNA, 72 h; series mostly up to 28.7 µM
# Procedure, shortened: as §3
# SC27B = experiment: as above; details: P. falciparum in erythrocytes, SYBR Green DNA, 72 h; series mostly up to 28.7 µM
# Procedure, shortened: as §3
# TAB109 = experiment: as above; details: P. falciparum in erythrocytes, SYBR Green DNA, 72 h; series mostly up to 28.7 µM
# Procedure, shortened: as §3
# TAB113 = experiment: as above; details: P. falciparum in erythrocytes, SYBR Green DNA, 72 h; series mostly up to 28.7 µM
# Procedure, shortened: as §3
# TAB165 = experiment: as above; details: P. falciparum in erythrocytes, SYBR Green DNA, 72 h; series mostly up to 28.7 µM
# Procedure, shortened: as §3
# HEK293 = experiment: Cytotoxic Profiling of Annotated Libraries Using Quantitative High-Throughput Screening (AID 1296008); details: Five cell lines viability, CellTiter-Glo ATP luminescence, 48-72 h; max response: hits give low values; further: potency means the concentration at half of the fitted maximal effect
# Procedure, shortened: as §1
# W2 = experiment: qHTS profiling for inhibitors of Plasmodium falciparum proliferation (AID 504749); further: potency means the concentration at half of the fitted maximal effect; details: P. falciparum in erythrocytes, SYBR Green DNA, 72 h; series mostly up to 28.7 µM
# Procedure, shortened: as §3
# Further: nearly all actives have a fitted effect of over 60% in size.
compound,measurement,setting,value
COCCCOc1cc(C[C@@H](C[C@H](N)[C@@H](O)C[C@H](C(=O)NCC(C)(C)C(N)=O)C(C)C)C(C)C)ccc1OC,max response,CRL-7250,-2.04%
same,max response,HaCat [1],0.78%
same,outcome,HaCat [1],inactive
same,max response,KB-3-1,-10.1% and 2.39%
same,max response,NIH3T3,-0.804%
same,outcome,NIH3T3,inactive
same,outcome,HACAT [2],inactive
same,outcome,HEK293T,inactive
CC[C@H](C)C(=O)O[C@H]1C[C@@H](C)C=C2C=C[C@H](C)[C@H](CC[C@@H]3C[C@@H](O)CC(=O)O3)[C@H]21,Potency,JCK,inactive
same,Potency,N140,inactive
same,Potency,P93_24,inactive
same,Potency,P94_40,inactive
same,Potency,PAD,inactive
same,Potency,PC15,inactive
same,Potency,PC26,inactive
same,Potency,PC49,inactive
same,Potency,SC27B,inactive
same,Potency,TAB109,inactive
same,Potency,TAB113,inactive
same,Potency,TAB165,inactive
same,Potency,CRL-7250,2.66 µM (active) and 13.2 µM (active) and 3.17 µM (active)
same,max response,HEK293,-37.5%
same,Potency,HaCat [1],11.8 µM (active)
same,max response,NIH3T3,-16.3%
NC(=O)c1cccc(N)c1,max response,CRL-7250,-10%
same,max response,HEK293,-4.67%
same,max response,HaCat [1],-6.72%
same,outcome,KB-3-1,inactive
same,outcome,NIH3T3,inactive
NC(=O)N1c2ccccc2CC(=O)c2ccccc21,Potency,JCK,inactive
same,Potency,N140,inactive
same,Potency,P93_24,inactive
same,Potency,P94_40,inactive
same,Potency,PAD,inactive
same,Potency,PC15,inactive
same,Potency,PC26,inactive
same,Potency,PC49,inactive
same,Potency,SC27B,inactive
same,Potency,TAB109,inactive
same,Potency,TAB113,inactive
same,Potency,TAB165,inactive
same,Potency,W2,inactive
same,max response,CRL-7250,1.16% and -4.89%
same,outcome,HEK293,inactive
same,outcome,HaCat [1],inactive
same,max response,KB-3-1,-10.3% and 3.64%
same,outcome,NIH3T3,inactive
same,outcome,HACAT [2],inactive
same,outcome,HEK293T,inactive
COC(=O)Nc1nc2ccc(Sc3ccccc3)cc2[nH]1,Potency,JCK,inactive
same,Potency,N140,inactive
same,Potency,P93_24,inactive
same,Potency,P94_40,inactive
same,Potency,PAD,inactive
same,Potency,PC15,inactive
same,Potency,PC26,inactive
same,Potency,PC49,inactive
same,Potency,SC27B,inactive
same,Potency,TAB109,inactive
same,Potency,TAB113,inactive
same,Potency,TAB165,inactive
same,Potency,W2,inactive
same,Potency,CRL-7250,2.37 µM (active)
same,Potency,HEK293,473 nM (active) and 1.32 µM (active)
same,max response,HaCat [1],-7.21%
same,Potency,KB-3-1,1.66 µM (active)
same,Potency,NIH3T3,668 nM (active)
Nc1nc(=S)c2[nH]cnc2[nH]1,Potency,CRL-7250,18.8 µM (active)
same,Potency,HEK293,3.76 µM (active) and 9.35 µM (active)
same,Potency,HaCat [1],1.5 µM (active) and 4.69 µM (active)
same,Potency,KB-3-1,5.17 µM (active) and 3.66 µM (active) and 1.32 µM (active)
same,Potency,NIH3T3,841 nM (active) and 3.32 µM (active)
O=C(NCC1CN(c2ccc(N3CCOCC3=O)cc2)C(=O)O1)c1ccc(Cl)s1 (configuration not stated),outcome,CRL-7250,inactive
same,max response,HEK293,-28.8%
same,outcome,HaCat [1],inactive
same,max response,KB-3-1,-19.6%
same,max response,NIH3T3,3.35%
same,outcome,NIH3T3,inactive
same,outcome,HACAT [2],inactive
COc1cccc(N(C)C(=S)Oc2ccc3c(c2)CCCC3)n1,Potency,JCK,inactive
same,Potency,N140,inactive
same,Potency,P93_24,inactive
same,Potency,PAD,inactive
same,Potency,PC15,inactive
same,Potency,PC26,inactive
same,Potency,PC49,inactive
same,Potency,SC27B,inactive
same,Potency,TAB109,inactive
same,outcome,CRL-7250,inactive
same,max response,HEK293,-19.3%
same,outcome,HaCat [1],inactive
same,max response,KB-3-1,-2.71% and 6.85%
same,max response,NIH3T3,2.09%
same,outcome,HACAT [2],inactive
Cc1oc(=O)oc1CN1CCN(c2cc3c(cc2F)c(=O)c(C(=O)O)c2n3C(C)S2)CC1 (configuration not stated),Potency,P93_24,5.01 µM (active)
same,Potency,P94_40,7.94 µM (active)
same,Potency,PC49,inactive
same,Potency,SC27B,8.91 µM (active)
same,Potency,TAB109,4.47 µM (active)
same,Potency,TAB113,7.94 µM (active)
same,Potency,TAB165,5.01 µM (active)
same,Potency,W2,4.78 µM (active)
same,max response,CRL-7250,-3.57% and 1.83%
same,max response,HEK293,0.387% and 0.715%
same,outcome,HaCat [1],inactive
same,max response,KB-3-1,23.6%
same,outcome,KB-3-1,inactive
same,max response,NIH3T3,-0.29%
same,outcome,NIH3T3,inactive
same,outcome,HACAT [2],inactive
CC1=C(C(=O)O)N2C(=O)[C@@H](NC(=O)C(N)c3ccccc3)[C@H]2SC1 (some centres not stated),max response,CRL-7250,-9.32%
same,max response,HEK293,-2.36%
same,max response,HaCat [1],3%
same,outcome,KB-3-1,inactive
same,outcome,NIH3T3,inactive
CC(C)C1CCC(C(=O)N[C@H](Cc2ccccc2)C(=O)O)CC1 (some centres not stated),max response,CRL-7250,-2.02% and -1.93%
same,max response,HEK293,-0.795% and -11.5%
same,max response,HaCat [1],-8.21% and -7.47%
same,max response,KB-3-1,4.69% and 4.96%
same,max response,NIH3T3,0.816% and -0.595%
CCOCC(O)COc1ccc(NC(=O)CC[S+](C)C)cc1 (configuration not stated),Potency,JCK,inactive
same,Potency,N140,inactive
same,Potency,P93_24,inactive
same,Potency,P94_40,inactive
same,Potency,PAD,inactive
same,Potency,PC15,inactive
same,Potency,PC26,inactive
same,Potency,PC49,inactive
same,Potency,SC27B,inactive
same,Potency,TAB109,inactive
same,Potency,TAB113,inactive
same,Potency,TAB165,inactive
same,Potency,W2,inactive
same,max response,CRL-7250,-11.9% and -0.62%
same,max response,HaCat [1],4.61%
same,outcome,HaCat [1],inactive
same,max response,KB-3-1,-5.04%
same,outcome,KB-3-1,inactive
same,max response,NIH3T3,4.96% and 4.72%
same,outcome,HACAT [2],inactive
CC(C)C[C@H](NC(=O)[C@H](CCc1ccccc1)NC(=O)CN1CCOCC1)C(=O)N[C@@H](Cc1ccccc1)C(=O)N[C@@H](CC(C)C)C(=O)[C@@]1(C)CO1,Potency,CRL-7250,211 nM (active) and 209 nM (active)
same,Potency,HEK293,37.6 nM (active) and 23.5 nM (active)
same,Potency,HaCat [1],0.332 µM (active)
same,Potency,KB-3-1,1.84 µM (active) and 132 nM (active)
same,Potency,NIH3T3,299 nM (active) and 235 nM (active)
Cc1nnc(NS(=O)(=O)c2ccc(N)cc2)s1,Potency,JCK,inactive
same,Potency,N140,inactive
same,Potency,P93_24,inactive
same,Potency,P94_40,inactive
same,Potency,PC15,inactive
same,Potency,PC26,inactive
same,Potency,PC49,inactive
same,Potency,SC27B,inactive
same,Potency,TAB109,inactive
same,Potency,TAB113,inactive
same,Potency,TAB165,inactive
same,Potency,W2,inactive
